# Measured values reported in PubChem BioAssay.
# Some of the results follow. Unmarked numbers belong to inactive results. Activity calls are given as the source filed them.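 How the source made its calls, unless noted: active means inhibition above the mean over all tested compounds plus 3 SD, which no compound reached; inactive means the rest.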
# Key:
# [1] = molecular target: Glutathione S-transferase omega-1 (Homo sapiens) (UniProt P78417); experiment: recombinant GSTO1 blockers, retest – biochemical, fluorescence polarization, triplicate, counter-screen for RBBP9 inhibitor project, confirmation (AID 2176;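 active means inhibition above the primary screen's cutoff, its mean inhibition plus 3 SD, cut at about 35% in these data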;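 further: loss of polarization as inhibitors block binding of rhodamine sulfonate ester activity probe; 0% = GSTO1 with DMSO and 100% = wells lacking GSTO1 enzyme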); conditions: recombinant GSTO1, probe fluorescence polarization; at 5.96 µM; active compounds read high
# [2] = molecular target: Platelet-activating factor acetylhydrolase (Homo sapiens) (UniProt Q13093); experiment: inhibition of plasma PAF acetylhydrolase – biochemical, fluorescence polarization, human, confirmation (AID 463230;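 active means mean inhibition of the triplicate above the hit cutoff set for the earlier primary screen, cut at about 25% in these data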;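 further: 0% = enzyme with DMSO and 100% = wells lacking pPAFAH enzyme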); conditions: recombinant pPAFAH, FP-Rh probe fluorescence polarization; at 3.39 µM; active compounds read high
# [3] = reduced OD of T4-infected AddAB+ E. coli – absorbance, E. coli V3065, T4 phage, triplicate, AddAB inhibitor project, confirmation (AID 488942;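 active means mean inhibition above a set limit taken from the earlier primary screen, cut at about 13% in these data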;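 further: higher means less bacterial growth since AddAB block lets phage replicate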); conditions: E. coli V3065 expressing H. pylori AddAB, at 11.9 µM, active compounds read high, T4 phage with gene 2 nonsense mutations
# [4] = reduced OD of phage-infected RecBCD+ V66 E. coli – absorbance, mutant T4 phage, counter-screen for AddAB inhibitor project (AID 488955;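 active means mean inhibition above the mean of solvent-only control wells plus 3 SD, cut at about 4% in these data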;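 further: optical density read after an 18 h incubation at 37 °C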); conditions: OD growth, at 11.9 µM, active compounds read high
# [5] = bacterial growth inhibitors – absorbance, counter-screen for AddAB inhibitor project, confirmation (AID 488956; in the data active means inhibition above about 25%); conditions: bacterial viability, absorbance (AddAB counterscreen); at 11.9 µM; active compounds read high
# [6] = reduced OD of V66 E. coli with T4 gene 2 phage – absorbance, RecBCD inhibitor project, confirmation (AID 651982;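 active means mean inhibition over triplicates exceeding the hit threshold derived in the original primary screen, cut at about 11% in these data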); conditions: E. coli V66 + T4 2- phage, growth OD; at 11.9 µM; active compounds read high
# [7] = bacterial growth inhibition – absorbance, high throughput, counter-screen for RecBCD inhibitor project (AID 651983; in the data active means inhibition above about 20%;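 further: E. coli strain V66 grown with compound alone and no phage infection; 0% = bacteria with DMSO vehicle only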); conditions: E. coli viability, absorbance (OD) growth; at 11.9 µM; active compounds read high
# [8] = reduced optical density, T4-challenged addAB+ bacteria – absorbance, E. coli V3065, T4 phage, counter-screen for RecBCD inhibitor project, confirmation (AID 651984;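 active means mean inhibition above the solvent-only control wells' mean plus 3 SD, cut at about 22% in these data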;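 further: higher means less bacterial growth from phage killing when AddAB is blocked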); conditions: E. coli expressing H. pylori AddAB + T4 phage, OD growth; at 11.9 µM; active compounds read high; gene 2 mutant T4, recBCD-deleted host
# [9] = BSA probe fluorescence interference – biochemical, TAMRA-labeled BSA, counter-screen for TCR-CD3 interaction inhibitor project (AID 652035; in the data active means inhibition above about 23%;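 further: 0% = buffer low control and 100% = reference high control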); conditions: TAMRA-labeled BSA probe fluorescence counterscreen; at 9.4 µM; active compounds read high
# [10] = tested on: T-cell receptor (TCR)-CD3 interaction, human; experiment: blockers of TCR binding to CD3 – biochemical, fluorescence, TAMRA-labeled TCR probe, confirmation (AID 652036; in the data active means inhibition above about 19%); conditions: TAMRA-labeled TCR probe fluorescence binding assay; at 9.4 µM; active compounds read high
# [11] = molecular target: (Lyso)-N-acylphosphatidylethanolamine lipase (Mus musculus) (UniProt Q8VD66); experiment: mouse ABHD4 hydrolase blockers, triplicate – biochemical, fluorescence polarization, confirmation (AID 720658;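 active means mean inhibition across replicates above the hit cutoff set in the primary screen, cut at about 30% in these data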;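 further: 0% = wild-type ABHD4 with DMSO and 100% = catalytically dead S159A mutant with DMSO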); conditions: purified mABHD4, FP-Rh probe fluorescence polarization; at 8.92 µM; active compounds read high
# [12] = tested on: HIV-1 integrase (multimerization); experiment: stimulation of HIV-1 integrase oligomerization – biochemical, TR-FRET, counter-screen for LEDGF/p75 integration inhibitor project (AID 1053131; in the data active means activation above about 8.9%); conditions: TR-FRET HIV-1 integrase multimerization, at 7.7 µM, active compounds read high
# [13] = compounds disturbing TR-FRET signal readout – biochemical, HIV-1 IN multimerization, artefact control for LEDGF/p75-dependent integration inhibitor project, confirmation (AID 1053135); conditions: TR-FRET optical interference counterscreen, at 7.7 µM, active compounds read high;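 further: 0% = integrase with antibodies and DMSO and 100% = antibodies without integrase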
# [14] = tested on: HIV-1 integrase / human LEDGF/p75 complex; experiment: blockers of LEDGF/p75-dependent integrase activity – biochemical, TR-FRET, confirmation (AID 1053136; in the data active means inhibition above about 14%); conditions: TR-FRET LEDGF/p75-dependent HIV-1 integration, at 3.7 µM, active compounds read high
# [15] = molecular target: Bcl-2-like protein 1 (Homo sapiens) (UniProt Q07817); experiment: Bcl-xL BH3-peptide displacement, hit confirmation – biochemical, fluorescence polarization, counter-screen for MCL1 inhibitor project (AID 2166;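 active means inhibition above a cutoff equal to the mean inhibition of all tested compounds plus 3 SD, cut at about 30% in these data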); conditions: GST-Bcl-xL / FITC-Bim BH3 peptide FP binding; at 10.9 µM; active compounds read high
# [16] = molecular target: Induced myeloid leukemia cell differentiation protein Mcl-1 (Homo sapiens) (UniProt Q07820); experiment: MCL1-BIM peptide interaction disruptors – biochemical, fluorescence polarization, triplicate, confirmation (AID 2168;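 active means inhibition above the average of all tested compounds plus 3 SD, cut at about 40% in these data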;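 further: 0% = DMSO wells and 100% = unlabeled Bim-BH3 control peptide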); conditions: GST-MCL1 / FITC-Bim-BH3 fluorescence polarization; at 10.9 µM; active compounds read high
# [17] = molecular target: Serine protease HTRA1 (Homo sapiens) (UniProt Q92743); experiment: confirming inhibition of human HTRA1 – biochemical, fluorescence polarization, confirmation (AID 540248;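 active means mean inhibition over three repeats above a set limit taken from the earlier primary screen, cut at about 37% in these data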;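 further: 0% = HTRA1 with DMSO and 100% = wells lacking HTRA1; inhibitors block probe binding so polarization drops and inhibition rises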); conditions: recombinant HTRA1, FP-rhodamine activity-based probe, at 5.96 µM, active compounds read high
# [18] = molecular target: Galanin receptor type 2 (Homo sapiens) (UniProt O43603); experiment: blockers of human galanin receptor 2 – cell-based, confirmation (AID 866; in the data active means inhibition above about 27%;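 further: cells stimulated with galanin at about its EC80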); conditions: GALR2-expressing cells, antagonist mode, at 4 µM, active compounds read high
# [19] = nonspecific BLA reporter inhibition – CHO NFAT-bla cells, FRET readout, counter-screen for GALR2 antagonist project, confirmation (AID 867;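 active means inhibition above the mean inhibition across tested compounds plus 3 SD, cut at about 27% in these data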;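 further: 0% = 500 nM thapsigargin stimulated wells and 100% = unstimulated BSA only wells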); conditions: beta-lactamase FRET, thapsigargin-stimulated, at 4.2 µM, active compounds read high
# [20] = tested on: TLR4-MyD88 interaction (human), BLA complementation; experiment: disruptors of TLR4 binding to MyD88 – cell-based, HeLa CL3-4, BLA complementation, FRET ratio, confirmation (AID 941;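 active means mean inhibition across three repeat runs above about 25% carried over from the earlier screen, limit read from the data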;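 further: plate controls were DMSO only for no effect and clavulanic acid blocking BLA at full dose for full effect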); conditions: CCF4 FRET ratio, at 8.4 µM, active compounds read high
# [21] = BLA reporter interference in HeLa cells – cell-based, full-length BLA, CCF4 FRET ratio, artefact control for TLR4-MyD88 binding inhibitor project, confirmation (AID 1237;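 active means mean inhibition over three repeats above about 26% taken from the earlier screen, limit read from the data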;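 further: HeLa cells stably expressing beta-lactamase reporter as counterscreen for TLR4-MyD88 inhibitors; 0% = DMSO and 100% = clavulanic acid full inhibition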); conditions: at 8.4 µM, active compounds read high
# [22] = molecular target: Toll-like receptor 9 (Homo sapiens) (UniProt Q9NR96); experiment: disruptors of TLR9 binding to MyD88 – cell-based, CHO, BLA complementation, fluorescence, triplicate, confirmation (AID 540250;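 active means mean inhibition across three repeats above about 21% taken from the earlier screen, limit read from the data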;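 further: blue over green emission ratio reports constitutive TLR9 MyD88 association via BLA complementation; 0% = DMSO vehicle wells and 100% = clavulanate BLA inhibitor wells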); conditions: CCF4 FRET ratio, at 4.98 µM, active compounds read high
# [23] = BLA reporter readout interference – cell-based, fluorescence, artefact control for TLR9-MyD88 binding inhibitor project (AID 540251;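 active means mean inhibition above a 50% cutoff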;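 further: counterscreen of TLR9-MyD88 hits on CMV-driven BLA in CHO-K1 cells; 0% = DMSO alone and 100% = clavulanate blocking BLA; higher means less blue over green ratio so more BLA blockade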); conditions: CHO-BLA cells, CCF4 FRET ratio, at 4.98 µM, active compounds read high
# [24] = CHO cell viability loss – luminescence, single concentration, cytotoxicity control for TLR9-MyD88 binding inhibitor project (AID 588336; in the data active means inhibition above about 11%); conditions: TLR9-MyD88 CHO cells cytotoxicity, at 4.98 µM, active compounds read high
# [25] = molecular target: Receptor-interacting serine/threonine-protein kinase 2 (Homo sapiens) (UniProt O43353); experiment: inhibitors of RIPK2 association with NOD2 – fluorescence, CHO cells, BLA complementation, triplicate, confirmation (AID 624370;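 active means mean inhibition across replicates above a set limit taken from the earlier primary screen, cut at about 21% in these data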;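 further: 0% = DMSO-only wells and the high end = clavulanate BLA-blocked wells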); conditions: CCF4 FRET, at 4.98 µM, active compounds read high
# [26] = BLA reporter readout interference – cell-based, CHO-K1 CMV-bla, CCF4 FRET, fluorescence, artefact control for NOD2-RIPK2 interaction inhibitor project, confirmation (AID 624371;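 active means mean inhibition above the low-control mean inhibition plus three low-control SD, cut at about 11% in these data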;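 further: 0% = DMSO only wells and 100% = clavulanate high control wells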); conditions: CCF4 FRET ratio, counterscreen, at 4.98 µM, active compounds read high
# [27] = potentiators of IFN-gamma STAT1 reporter activity – cell-based, HTS, luciferase reporter, confirmation (AID 1262;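 active means activation above a set limit carried over from the earlier primary STAT1 screen, cut at about 140% in these data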;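 further: simple ratio to median IFN-gamma plus DMSO wells so 0% means no light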); conditions: NIH 3T3 STAT1-luciferase reporter, IFN-gamma potentiation, luminescence; at 5.7 µM; active compounds read high; 100% = IFN-gamma EC80 alone, no compound
# [28] = enhancement of NF-kB transcriptional signalling – cell-based, HEK293T, luciferase luminescence, TNF-alpha, counter-screen for STAT1 activator project (AID 1306;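 active means activation above the mean of solvent-only control wells plus 3 SD, set per campaign, cut at about 130% in these data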;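 further: TNF-alpha given at a submaximal dose yielding about 80% of full reporter signal; values are well signal over median control so 100% means no change and 0% no light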); conditions: HEK293T NF-kB luciferase reporter, TNF-alpha stimulated, at 5.7 µM, active compounds read high, 100% = TNF-alpha with vehicle only
# [29] = molecular target: Signal transducer and activator of transcription 3 (Homo sapiens) (UniProt P40763); experiment: enhancers of IL-6 STAT3 transcription – U3A cells, luciferase, luminescence, counter-screen for STAT1 activator project, confirmation (AID 1316;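 active means activation above the solvent-only control well mean plus 3 SD, set per plate batch, cut at about 110% in these data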;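 further: 0% = no luminescence and 100% = median IL-6 plus DMSO wells; higher means more STAT3 reporter activation so hits are non-selective activators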); conditions: U3A cells STAT3-luciferase reporter, IL-6, luminescence; at 5.7 µM; active compounds read high; 100 = IL-6 alone, no compound effect; cells lack STAT1
# [30] = molecular target: Protein-arginine deiminase type-4 (Homo sapiens) (UniProt Q9UM07); experiment: protein arginine deiminase 4 blockade, retest – biochemical, fluorescence polarization, confirmation (AID 488796;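 active means mean inhibition across replicates above the hit cutoff set by the earlier primary screen, cut at about 15% in these data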;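 further: inhibitors block active-site labeling by the probe so polarization falls; 0% = PAD4 with probe and DMSO and 100% = probe without PAD4 enzyme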); conditions: recombinant PAD4, RCA probe fluorescence polarization; at 6.36 µM; active compounds read high
# Chain of Protein-arginine deiminase type-4 (Homo sapiens) (Q9UM07 whole entry, looked up): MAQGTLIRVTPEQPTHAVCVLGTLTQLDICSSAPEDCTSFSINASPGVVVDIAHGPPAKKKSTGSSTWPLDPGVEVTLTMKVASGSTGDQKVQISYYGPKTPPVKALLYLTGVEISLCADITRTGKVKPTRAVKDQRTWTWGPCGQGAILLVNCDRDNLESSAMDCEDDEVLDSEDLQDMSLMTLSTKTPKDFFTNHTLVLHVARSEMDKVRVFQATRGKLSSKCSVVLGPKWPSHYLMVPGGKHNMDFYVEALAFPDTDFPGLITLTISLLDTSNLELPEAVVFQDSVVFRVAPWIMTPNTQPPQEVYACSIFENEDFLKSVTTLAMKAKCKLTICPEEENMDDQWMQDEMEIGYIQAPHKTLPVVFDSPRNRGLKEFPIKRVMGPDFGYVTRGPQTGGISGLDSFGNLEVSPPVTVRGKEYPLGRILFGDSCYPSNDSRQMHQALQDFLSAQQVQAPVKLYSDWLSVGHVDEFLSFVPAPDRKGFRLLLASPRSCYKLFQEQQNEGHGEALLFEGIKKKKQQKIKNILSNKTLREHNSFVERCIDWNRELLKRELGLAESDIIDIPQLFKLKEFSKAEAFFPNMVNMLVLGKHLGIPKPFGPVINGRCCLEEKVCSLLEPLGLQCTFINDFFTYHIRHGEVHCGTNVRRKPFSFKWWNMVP
# Chain of Platelet-activating factor acetylhydrolase (Homo sapiens) (Q13093 whole entry, looked up): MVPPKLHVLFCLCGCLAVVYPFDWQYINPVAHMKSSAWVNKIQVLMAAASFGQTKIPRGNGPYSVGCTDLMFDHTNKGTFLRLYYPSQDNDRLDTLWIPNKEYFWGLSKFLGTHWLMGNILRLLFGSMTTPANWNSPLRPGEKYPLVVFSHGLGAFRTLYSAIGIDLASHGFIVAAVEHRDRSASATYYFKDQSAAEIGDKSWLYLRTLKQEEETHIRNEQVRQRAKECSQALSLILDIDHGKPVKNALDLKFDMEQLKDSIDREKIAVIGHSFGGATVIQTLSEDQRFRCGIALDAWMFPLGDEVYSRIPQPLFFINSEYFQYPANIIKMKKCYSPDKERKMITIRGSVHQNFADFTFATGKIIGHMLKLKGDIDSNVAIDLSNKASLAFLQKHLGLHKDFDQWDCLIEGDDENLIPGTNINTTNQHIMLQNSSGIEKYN
# Chain of (Lyso)-N-acylphosphatidylethanolamine lipase (Mus musculus) (Q8VD66 whole entry, looked up): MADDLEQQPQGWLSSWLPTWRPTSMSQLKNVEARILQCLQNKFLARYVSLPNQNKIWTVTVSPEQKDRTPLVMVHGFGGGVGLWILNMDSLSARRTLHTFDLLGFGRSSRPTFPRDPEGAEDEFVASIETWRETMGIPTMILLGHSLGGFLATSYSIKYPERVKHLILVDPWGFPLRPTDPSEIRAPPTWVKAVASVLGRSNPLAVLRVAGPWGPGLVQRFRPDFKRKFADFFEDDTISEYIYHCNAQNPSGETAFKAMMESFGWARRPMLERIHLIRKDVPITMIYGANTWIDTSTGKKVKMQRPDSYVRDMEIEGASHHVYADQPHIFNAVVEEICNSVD
# Chain of Induced myeloid leukemia cell differentiation protein Mcl-1 (Homo sapiens) (Q07820 whole entry, looked up): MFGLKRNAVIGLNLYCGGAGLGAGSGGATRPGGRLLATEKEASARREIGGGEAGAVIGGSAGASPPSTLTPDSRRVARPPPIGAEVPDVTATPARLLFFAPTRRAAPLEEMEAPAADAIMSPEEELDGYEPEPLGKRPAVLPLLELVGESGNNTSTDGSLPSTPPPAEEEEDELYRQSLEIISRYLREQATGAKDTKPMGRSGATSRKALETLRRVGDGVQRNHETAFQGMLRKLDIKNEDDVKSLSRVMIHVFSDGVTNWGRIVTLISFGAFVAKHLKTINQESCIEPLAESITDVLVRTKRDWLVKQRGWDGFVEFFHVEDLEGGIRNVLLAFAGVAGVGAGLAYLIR
# Chain of Toll-like receptor 9 (Homo sapiens) (Q9NR96 whole entry, looked up): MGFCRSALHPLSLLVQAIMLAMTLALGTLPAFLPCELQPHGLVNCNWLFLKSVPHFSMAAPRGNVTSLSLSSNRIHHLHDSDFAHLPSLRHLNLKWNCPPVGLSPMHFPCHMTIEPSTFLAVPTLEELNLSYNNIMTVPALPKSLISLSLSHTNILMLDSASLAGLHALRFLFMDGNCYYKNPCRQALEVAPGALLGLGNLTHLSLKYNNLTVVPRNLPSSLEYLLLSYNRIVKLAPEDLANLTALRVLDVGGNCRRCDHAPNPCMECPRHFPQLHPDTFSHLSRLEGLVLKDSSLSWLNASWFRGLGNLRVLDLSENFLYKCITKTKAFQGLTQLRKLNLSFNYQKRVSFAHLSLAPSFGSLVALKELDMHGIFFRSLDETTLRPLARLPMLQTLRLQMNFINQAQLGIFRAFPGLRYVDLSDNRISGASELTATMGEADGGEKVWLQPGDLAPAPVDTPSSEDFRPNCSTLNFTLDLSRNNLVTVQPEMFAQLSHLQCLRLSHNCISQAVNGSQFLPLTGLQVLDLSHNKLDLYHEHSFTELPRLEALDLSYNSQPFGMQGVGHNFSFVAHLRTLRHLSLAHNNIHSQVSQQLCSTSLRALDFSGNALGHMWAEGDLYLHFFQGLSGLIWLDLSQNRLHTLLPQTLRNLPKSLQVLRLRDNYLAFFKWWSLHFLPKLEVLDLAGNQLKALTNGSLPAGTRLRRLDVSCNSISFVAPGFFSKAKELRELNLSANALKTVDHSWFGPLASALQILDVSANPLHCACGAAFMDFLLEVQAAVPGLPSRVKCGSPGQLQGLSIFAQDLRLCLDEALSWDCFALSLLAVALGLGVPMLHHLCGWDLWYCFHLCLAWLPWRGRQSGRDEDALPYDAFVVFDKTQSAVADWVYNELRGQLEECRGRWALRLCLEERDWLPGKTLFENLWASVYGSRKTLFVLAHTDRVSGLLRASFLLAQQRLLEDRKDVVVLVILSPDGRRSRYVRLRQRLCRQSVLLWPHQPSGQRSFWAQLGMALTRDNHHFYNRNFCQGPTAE
# Chain of Receptor-interacting serine/threonine-protein kinase 2 (Homo sapiens) (O43353 whole entry, looked up): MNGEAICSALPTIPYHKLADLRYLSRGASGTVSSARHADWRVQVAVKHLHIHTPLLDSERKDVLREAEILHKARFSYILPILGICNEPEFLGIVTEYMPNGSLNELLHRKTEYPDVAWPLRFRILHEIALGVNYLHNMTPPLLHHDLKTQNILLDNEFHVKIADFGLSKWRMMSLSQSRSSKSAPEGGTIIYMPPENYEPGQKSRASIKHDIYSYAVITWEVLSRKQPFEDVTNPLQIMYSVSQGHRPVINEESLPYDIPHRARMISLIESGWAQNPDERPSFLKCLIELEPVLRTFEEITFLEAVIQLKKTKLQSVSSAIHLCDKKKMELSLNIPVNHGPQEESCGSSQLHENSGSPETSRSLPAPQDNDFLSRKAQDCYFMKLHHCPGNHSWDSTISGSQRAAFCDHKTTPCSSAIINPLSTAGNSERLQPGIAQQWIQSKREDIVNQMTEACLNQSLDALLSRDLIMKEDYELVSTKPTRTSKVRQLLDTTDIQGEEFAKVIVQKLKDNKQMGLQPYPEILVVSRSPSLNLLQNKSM
# Chain of Bcl-2-like protein 1 (Homo sapiens) (Q07817 whole entry, looked up): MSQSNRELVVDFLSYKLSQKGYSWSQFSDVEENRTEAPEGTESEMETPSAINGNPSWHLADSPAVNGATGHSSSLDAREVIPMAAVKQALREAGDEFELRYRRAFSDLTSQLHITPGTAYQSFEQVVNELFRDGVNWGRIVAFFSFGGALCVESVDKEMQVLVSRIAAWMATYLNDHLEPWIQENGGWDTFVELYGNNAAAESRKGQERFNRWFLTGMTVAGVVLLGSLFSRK
# Chain of Glutathione S-transferase omega-1 (Homo sapiens) (P78417 whole entry, looked up): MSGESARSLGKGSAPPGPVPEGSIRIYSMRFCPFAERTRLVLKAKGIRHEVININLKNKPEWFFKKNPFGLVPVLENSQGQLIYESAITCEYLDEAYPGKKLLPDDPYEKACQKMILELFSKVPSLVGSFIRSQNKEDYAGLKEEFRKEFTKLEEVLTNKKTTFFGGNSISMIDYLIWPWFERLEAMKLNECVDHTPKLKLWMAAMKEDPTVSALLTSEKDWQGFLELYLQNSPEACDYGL
# Chain of Galanin receptor type 2 (Homo sapiens) (O43603 whole entry, looked up): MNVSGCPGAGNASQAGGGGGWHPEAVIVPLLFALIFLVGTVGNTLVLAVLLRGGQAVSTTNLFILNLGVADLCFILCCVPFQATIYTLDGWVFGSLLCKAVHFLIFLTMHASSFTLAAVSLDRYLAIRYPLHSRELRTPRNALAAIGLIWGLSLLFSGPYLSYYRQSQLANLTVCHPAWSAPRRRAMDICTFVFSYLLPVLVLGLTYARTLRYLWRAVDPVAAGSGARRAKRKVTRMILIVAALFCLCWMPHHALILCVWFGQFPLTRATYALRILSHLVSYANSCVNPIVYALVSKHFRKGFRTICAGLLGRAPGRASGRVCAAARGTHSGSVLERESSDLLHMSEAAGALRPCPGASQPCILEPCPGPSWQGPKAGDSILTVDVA
smiles,measurement,setting,value
CN(C)[C@@H]1C(=O)C(C(N)=O)=C(O)[C@@]2(O)C(=O)C3=C(O)c4c(O)ccc(Cl)c4[C@@H](O)[C@H]3C[C@@H]12,inhibition,[1],24.2%
same,inhibition,[2],-0.22%
same,inhibition,[3],102% (active)
same,inhibition,[4],100% (active)
same,inhibition,[5],101% (active)
same,inhibition,[6],102% (active)
same,inhibition,[7],104% (active)
same,inhibition,[8],102% (active)
same,inhibition,[9],-3.91%
same,inhibition,[10],1.29%
same,inhibition,[11],17.2%
same,activation,[12],6.8%
same,inhibition,[13],-24.2%
same,inhibition,[14],1.42%
Cc1cc(SCC(=O)NCCN2C(=O)CSC2=O)nc2ccccc12,activation,[12],0.99%
same,inhibition,[13],-4.97%
same,inhibition,[14],1.78%
Cc1c(CC(=O)N2CCN(C(=O)C3COc4ccccc4O3)CC2)c(=O)oc2c(O)c(O)ccc12 (configuration not stated),inhibition,[15],69.1% (active)
same,inhibition,[16],89% (active)
same,inhibition,[2],78.1% (active)
same,inhibition,[17],88.8% (active)
same,inhibition,[9],-7.93%
same,inhibition,[10],60.5% (active)
same,inhibition,[11],16%
same,activation,[12],16.8% (active)
same,inhibition,[13],-84.6%
same,inhibition,[14],86.8% (active)
Cc1ccc(Cc2cnc(N)s2)o1,inhibition,[9],0.16%
same,inhibition,[10],2.57%
same,activation,[12],6.28%
same,inhibition,[13],-22.6%
same,inhibition,[14],10.6%
CCc1ccc2c(c1)C1(NN=C(c3ccccc3)S1)C(=O)N2 (configuration not stated),inhibition,[18],24.4%
same,inhibition,[19],24.7%
same,inhibition,[20],13.3%
same,inhibition,[21],19.7%
same,inhibition,[17],63.9% (active)
Cc1ccccc1NCC(=O)N/N=C\c1ccc([N+](=O)[O-])s1,inhibition,[9],1.19%
same,inhibition,[10],7.69%
same,activation,[12],-0.2%
same,inhibition,[13],1.03%
same,inhibition,[14],-2.15%
O=C1NC(=O)C2C1C(c1ccc([N+](=O)[O-])cc1)=NN2Cc1ccccc1 (configuration not stated),inhibition,[20],25.8% (active)
same,inhibition,[21],42.9% (active)
same,inhibition,[22],25.8% (active)
same,inhibition,[23],25.6%
same,inhibition,[24],4.55%
same,inhibition,[25],49.4% (active)
same,inhibition,[26],51.9% (active)
O=C(c1ccc(Cl)cc1)c1cnc(Nc2ccccc2)s1,inhibition,[20],9.98%
same,inhibition,[21],29.5% (active)
CC(=O)Nc1cccc(-c2cnc3ccccc3n2)c1,activation (% of control),[27],165% (active)
same,activation (% of control),[28],126%
same,activation (% of control),[29],101%
Cc1nc(Cl)c2oc3ccccc3c2n1,inhibition,[20],39% (active)
same,inhibition,[21],20.8%
same,inhibition,[30],7.72%
